Assay results from article PMC5540273 (PLoS ONE, 2017).

What was measured:
Conditions in all cases: concentration: 1 μM,replicates: in singlicate; n = 1
DCAMKL2 = system: T1, DCAMKL2
T1 construct: gene DCLK2

DCAMKL3 = system: T2, DCAMKL3
T2 construct: gene DCLK3

DDR1 = system: DDR1
DDR2 = system: DDR2
DLK = system: T3, DLK
T3 construct: gene MAP3K12

DMPK2 = system: T4, DMPK2
T4 construct: gene CDC42BPG

DMPK = system: DMPK
DRAK1 = system: T5, DRAK1
T5 construct: gene STK17A

DRAK2 = system: T6, DRAK2
T6 construct: gene STK17B

DYRK1A = system: DYRK1A
DYRK1B = system: DYRK1B
DYRK2 = system: DYRK2
EGFR = system: EGFR
EIF2AK1 = system: EIF2AK1
EPHA1 = system: EPHA1
EPHA2 = system: EPHA2
EPHA3 = system: EPHA3
EPHA4 = system: EPHA4
EPHA5 = system: EPHA5
EPHA6 = system: EPHA6
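Further: KINOMEscan kinase panel screen.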

SMILES	%Inh (DCAMKL2)	%Inh (DCAMKL3)	%Inh (DDR1)	%Inh (DDR2)	%Inh (DLK)	%Inh (DMPK2)	%Inh (DMPK)	%Inh (DRAK1)	%Inh (DRAK2)	%Inh (DYRK1A)	%Inh (DYRK1B)	%Inh (DYRK2)	%Inh (EGFR)	%Inh (EIF2AK1)	%Inh (EPHA1)	%Inh (EPHA2)	%Inh (EPHA3)	%Inh (EPHA4)	%Inh (EPHA5)	%Inh (EPHA6)
Cc1nnc(-c2ccc3occ(-c4ccc(S(C)=O)cc4)c3n2)o1 (stereo not shown)	0%	0%	0%	1%	0%	0%	0%	0%	0%	0%	0%	0%	0%	0%	0%	3%	4%	23%	1%	17%
CC(=O)c1c(-c2ccncc2)[nH]c(-c2ccncc2)c1C [GW493036]	3%	0%	67%	0%	0%	0%	23%	44%	76%	99.9%	100%	92.3%	37%	17%	19%	6%	0%	0%	0%	0%
COc1cc2ncn(-c3cc(OCC4CCCCC4)c(C(N)=O)s3)c2cc1OC [GSK204559]	25%	0%	0%	0%	31%	7%	0%	0%	0%	21%	11%	33%	38%	1%	3%	4%	14%	10%	0%	11%
C[C@@H](Oc1cc(-n2cnc3ccc(-c4ccncc4)cc32)sc1C(N)=O)c1ccccc1Cl [GSK483724]	18%	0%	37%	8%	17%	2%	47%	81%	0%	82%	91.5%	48%	36%	4%	17%	19%	0%	2%	0%	16%
Cn1ccc2ncnc(Oc3ccc(NC(=O)Nc4cncc(C(F)(F)F)c4)c(Cl)c3)c21	0%	0%	100%	99.9%	0%	0%	0%	0%	0%	0%	5%	0%	0%	0%	17%	81%	92.5%	57%	45%	97.5%
COc1cc(Nc2nccc(N3CCC(NC(=O)c4cccc(C#N)c4)C3)n2)cc(OC)c1OC (stereo not shown) [GSK1379751]	0%	0%	0%	24%	30%	1%	0%	20%	4%	0%	15%	0%	29%	0%	11%	2%	0%	4%	0%	0%
Cl.Cl.NC[C@H](CC1CCCCC1)NC(=O)c1ccc(-c2ccnc3[nH]ccc23)s1 [GSK1581428]	17%	0%	0%	8%	85%	100%	99.7%	94.9%	0%	54%	27%	80%	28%	0%	7%	0%	17%	5%	0%	27%
O=C(Nc1n[nH]c2cc(-c3ccco3)ccc12)C1CC1 [SB-737447]	1%	0%	0%	0%	0%	0%	0%	27%	0%	16%	0%	31%	9%	0%	0%	10%	19%	0%	0%	0%
Cn1cc(-c2cccc3c(N)c(C(N)=O)nnc23)cn1	13%	23%	0%	0%	27%	7%	0%	79%	12%	56%	8%	70%	22%	18%	0%	0%	24%	0%	14%	17%
CCn1c(-c2nonc2N)nc2cncc(Br)c21 [SB-738004]	2%	7%	0%	39%	43%	10%	0%	5%	0%	98%	29%	73%	15%	0%	0%	41%	29%	16%	0%	4%
C[C@@H]1CNc2c(sc3ccc4nc(-c5ccc(O)cc5)ccc4c23)C(=O)N1	0%	54%	0%	16%	0%	0%	0%	100%	100%	98.9%	98.1%	24%	11%	0%	0%	0%	14%	0%	11%	5%
COC(=O)c1cccc(NC(=O)NC2CCN(c3ccnc(NCc4ccc(F)cc4)n3)CC2)c1 [GSK1379860]	18%	3%	18%	0%	17%	12%	0%	0%	34%	18%	21%	2%	51%	0%	0%	10%	0%	6%	0%	8%
Cc1ccc(C(=O)Nc2ccc(Oc3ccc4nc(NC(=O)C5CC5)cn4c3)c(F)c2)c(=O)n1-c1ccccc1	0%	0%	98.2%	100%	35%	0%	0%	0%	1%	0%	39%	0%	0%	0%	91.8%	98.5%	49%	90.1%	45%	95.4%
CCN1CCN(CCCC(=O)Nc2n[nH]c3nc(-c4ccc(O)cc4)c(Br)cc23)CC1 [SB-731579]	18%	99.1%	38%	41%	8%	0%	89%	44%	0%	38%	77%	74%	0%	71%	0%	0%	6%	0%	0%	0%
C[C@@H]1CNc2c(sc3ccc4nc(-c5ccncc5)ccc4c23)C(=O)N1	0%	55%	0%	0%	0%	0%	27%	99%	98.3%	99.7%	88%	18%	0%	12%	7%	0%	0%	15%	1%	11%
CSc1nccc(-c2c(-c3ccc(F)cc3)ncn2CCCN2CCOCC2)n1.Cl [SB-217146]	0%	0%	0%	33%	0%	0%	0%	0%	0%	0%	12%	12%	0%	0%	0%	0%	0%	7%	0%	0%
COc1cccc(C2=C(Nc3cccc(Cl)c3)C(=O)NC2=O)c1 [SB-341556]	0%	31%	16%	0%	0%	0%	6%	0%	0%	55%	0%	2%	25%	9%	18%	19%	0%	23%	0%	13%
NC(=O)c1ccc(-c2cc3ncnc(SCC(=O)O)c3s2)cc1	9%	17%	0%	9%	0%	24%	0%	98.3%	100%	94.8%	57%	47%	0%	0%	0%	0%	0%	17%	0%	21%
N#Cc1cccc(C(=O)NC2CCN(c3ccnc(Nc4ccc(F)cc4)n3)C2)c1 (stereo not shown) [GSK1379708]	9%	9%	0%	0%	35%	0%	0%	0%	4%	21%	0%	0%	14%	0%	1%	0%	0%	0%	0%	2%
CCn1c(-c2nonc2N)nc2cncc(CNC3CCNCC3)c21.Cl [SB-747651]	0%	7%	19%	25%	23%	0%	27%	6%	0%	56%	12%	25%	35%	2%	6%	0%	0%	9%	0%	3%
